For 40 compounds, growth results are on record in PubChem BioAssay (NCI).

Compounds without any hit were thinned out: in the full panel of roughly 83,000, 20% have a hit.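 Cell lines were cultured in 96-well plates, exposed to a single compound concentration, and assessed for percent growth 48 hours later.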 The source made the active and inactive calls.

The experiment deals with COLO 205 colon. The experiment can be described thus: NCI-60 one-dose screen, 48 h (100 = growth as untreated, 0 = no growth, -100 = all killed). Conditions: 10 µM unless noted. The method, then: Cells are grown in 96 well plates and exposed to the test compound for 48 hours. Compounds are tested at a single concentration, which is 10^-5 M for most compounds. The reported endpoint is percent growth (GI% or GIPRCNT), where numbers from 0 - 100% represent growth inhibition, and numbers from -100% - 0 represent cell death. For example, a value of 40 represents 60% growth inhibition. A value of 0 means no net growth occurred over the course of the experiment. A value of -40 indicates 40% of cells at the beginning of the experiment died by the end of the experiment. A value of -100 means all cells are dead at the end of the experiment.
NCI-60 Human Tumor Cell Lines Screen was performed using the standard one-dose NCI protocol, which is described in more detail at https://dtp.cancer.gov/discovery_development/nci-60/default.htm.
Compounds with GIPRCNT values below 10 were considered active. Activity score was based on GIPRCNT using the following formula: […]
Score is 0 for GIPRCNT values of 100 or above, 50 for GIPRCNT values of 0, and 100 for GIPRCNT values of -100.
As to `COc1ccc(-c2nc([C@@H](C)Sc3nc(N)cc(N)n3)c(C)s2)cc1OCCN1CCOCC1`, the growth was 116% (inactive).

Consider `O=C(CSc1nc2sc3c(c2c(=O)n1-c1ccc(Cl)cc1)CCCC3)Nc1nc(-c2cccc(Br)c2)cs1`, for which the growth is 85.1% (inactive).

In the case of `COc1cc(/C(C)=C(\c2ccc(Cl)cc2)c2ccc(OCCN(C)C)cc2)ccc1F`, the growth is -33.8% (active).

As for `Cc1cc2nc3c4cc([N+](=O)[O-])ccc4n(CCN(C)C)c3nc2cc1C`, the growth was -42.3% (active).

Consider `COc1cc(/C=N/NC(=O)c2cnn3c2NC(c2ccccc2)C3)ccc1OCc1ccccc1` (stereo not given), for which the growth was -2.34% (active).

With `O=C(/C=C(/C=C/c1coc2ccccc12)OB(F)F)/C=C/c1coc2ccccc12`, the growth was 95.9% (inactive).

Consider `C=C1C(=O)O[C@H]2[C@H]1CC/C(CNC(=O)C(C)c1ccc(CC(C)C)cc1)=C\CC[C@@]1(C)O[C@@H]21` (stereo not given in full), for which the growth is -34.8% (active).

As for `COc1ccc(/C=C/c2nc(Nc3ccc(Cl)cc3)c3ccccc3n2)cc1`, the growth is 63.1% (inactive).

Consider `N#Cc1c(NCc2ccccc2I)sc2c1CCCCC2`, for which the growth was 108% (inactive).

Consider `O=S(=O)(NCCNc1nccc(-c2c(-c3cccc(F)c3)nc3sccn23)n1)c1ccc(Cl)cc1`, for which the growth was 40% (inactive).

In the case of `O=C(/C=C/c1c(-c2ccc(Cl)cc2)nn(-c2ccccc2)c1C(F)(F)F)c1ccc(Cl)cc1`, the growth was 110% (inactive).

As to `COc1cc(-c2n/c(=C\c3c(O)[nH]c4ccc(Cl)cc34)cc3c2=Nc2ccccc2-3)ccc1F`, the growth was 7.9% (active).

For `C=C1C(=O)O[C@H]2[C@H]1CC/C(COC(=O)NCc1c[nH]c3ccc(F)cc13)=C\CC[C@@]1(C)O[C@@H]21`, the growth is -59.1% (active).

For the compound `Oc1cccc(CCc2ccc(Oc3cc(CCc4cccc(O)c4)cc(O)c3O)cc2)c1`, the growth was 111% (inactive).

As for `O=C(CCN1CCCC1)Nc1ccc2c(Nc3ccc(Br)cc3)c3ccccc3nc2c1`, the growth is -42.9% (active).

For `COc1c(Cl)c2c(c(OC)c1OC)-c1ccc(SC)c(=O)cc1[C@@H](NC(=O)OCC(F)(F)F)CC2`, the growth was -0.15% (active).

Regarding `N#Cc1c(NC(=O)NCc2ccccc2)sc2c1CCCC2`, the growth is 10.1% (inactive).

As for `CCCCCN1C=C/C(=C\C(=O)N(C)c2ccc(OC(F)(F)F)cc2)c2ccccc21`, the growth is 104% (inactive).

Regarding `CN1C(=O)NC(c2ccc3c(c2)OCO3)C=C1c1ccccc1` (stereo not given), the growth is 107% (inactive).

`CCCC/C=N/NC(=S)NCc1ccccc1`: the growth is 100% (inactive).

For the compound `O=C(c1nc2ccccc2[nH]1)C1C(c2ccc(Cl)cc2)C2CC3CCCC[C@H]3N2[C@@]12C(=O)Nc1cc(Cl)ccc12` (stereo not given in full), the growth was 29.8% (inactive).

On to `O=C1NN(C(=O)c2ccccc2)C(c2ccc(Cl)c(Cl)c2)=C/C1=C\c1ccc([N+](=O)[O-])cc1`, for which the growth is 27.9% (inactive).

As for `COc1cc2cc(CN3CCN(c4nccc(-c5ccc6ccccc6c5)n4)CC3)c(=O)[nH]c2cc1OC`, the growth is 80% (inactive).

Turning to `COc1cc2oc(-c3cccc(C(=O)Nc4ccc(Cl)cc4)c3)cc(=O)c2c(O)c1OC`, the growth was 74% (inactive).

Take `COC(=O)C(OC(C)=O)C(OC(C)=O)c1ccc(OC)c(OC)c1` (stereo not given): the growth was 123% (inactive).

In the case of `COc1cc(C2C3=C(COC3=O)N(CCO)c3cc4c(cc32)CCC4)cc(OC)c1OC` (stereo not given), the growth is -98.8% (active).

With `C=C(C)[C@@H]1CC[C@]2(C(=O)N[C@@H](Cc3ccccc3)C(=O)OC)CC[C@]3(C)[C@H](CC[C@@H]4[C@@]5(C)CCC(=O)C(C)(C)[C@@H]5CC[C@]43C)[C@@H]12`, the growth is 94.5% (inactive).

Take `COc1ccc(C(=O)CSc2nc(-c3cc(OC)ccc3OC)cc(-c3ccc(Cl)cc3)c2C#N)cc1`: the growth is 65.2% (inactive).

Take `O=C(Nc1ccc(NC(=O)c2cc(=O)[nH]c3ccccc23)cc1)Nc1cccc(Cl)c1`: the growth was 90.1% (inactive).

Turning to `O=C(Cc1ccc(/C=C/C(=O)c2ncc[nH]2)cc1)Nc1ccc(Cl)cc1`, the growth was 32.9% (inactive).

For the compound `COc1cc2oc(-c3cccc(C(=O)Nc4ccc(Br)cc4)c3)cc(=O)c2c(OC)c1OC`, the growth is 54.4% (inactive).

Take `COc1ccc(CNCCN2C(=O)c3ccc4c5c(ccc(c35)C2=O)C(=O)N(CCNCc2ccc(OC)c(OC)c2OC)C4=O)c(OC)c1OC`: the growth was -10.9% (active).

`OC(c1cccc(C(F)(F)F)c1)c1cnccc1NC1CCCCC1` (stereo not given): the growth is -39.9% (active).

As to `C=C(C)[C@@H]1CC[C@]2(C(=O)N3CCN(C)CC3)CC[C@]3(C)[C@H](CC[C@@H]4[C@@]5(C)C/C(=C/c6ccncc6)C(=O)C(C)(C)[C@@H]5CC[C@]43C)[C@@H]12`, the growth is 53.7% (inactive).

Consider `Cn1c(-c2c(N)n(CCCN3CCOCC3)c3nc(C#N)c(C#N)nc23)nc2ccccc21`, for which the growth is 70% (inactive).

As for `CCCOC(=O)N[C@H]1CCc2cc(OC)c(OC)c(OC)c2-c2ccc(SC)c(=O)cc21`, the growth was 1.57% (active).

Consider `c1ccc(-c2cn3c(ccc4ccccc43)n2)cc1`, for which the growth was 41.9% (inactive).

`CCOC(=O)C1=C(CCl)NC(=O)NC1c1ccc2c(c1)OCO2` (stereo not given): the growth is 75.6% (inactive).

As to `CCOC(=O)C1=C(C)NC(SCc2cc(=O)oc3ccc(F)cc23)=N[C@@H]1c1cccc2ccccc12`, the growth was 108% (inactive).

Consider `COc1ccc(C(=O)C2C(C#N)C(C#N)C3c4ccccc4C=CN23)cc1` (stereo not given), for which the growth is 107% (inactive).
